For 25 molecules, Potency results are on record in PubChem BioAssay (NCATS).

The structures appear in SMILES notation. The source made the active and inactive calls. How the calls were made is not given here.
Potency means the concentration at half of the fitted maximal effect.

This assay concerns HIV-1 nucleocapsid protein NCp7 (binding to TG oligonucleotide). The assay is described as follows: HIV Nucleocapsid (AID 346).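 Further: potency is for inhibitors that block NC binding and lower polarization.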 The following applies: HIV-1 NC / fluorescein-TGTGTGTG probe, fluorescence polarization. In short, it runs like this: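 Inhibition of nucleocapsid binding to single-stranded 5'-TGTGTGTG probe (10 nM) was measured by fluorescence polarization after 1 hr at room temperature with 100 nM protein under high-salt, zinc-containing, reducing conditions.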
Background: In fluorescence polarisation assays a small probe gives low polarisation when free and higher when bound to something large.
For the molecule `CN1CCN(c2ncc3nc(-c4cc(F)cc(F)c4)c(=O)n(-c4ccccc4)c3n2)CC1`, the Potency is > 20 µM (inactive).
For the molecule `COc1ncc2nc(-c3ccc(Cl)cc3)c(=O)n(-c3ccccc3)c2n1`, the Potency was > 20 µM (inactive).
The value for `CNc1nc(-c2ccccc2C(F)(F)F)nc2ccccc12` was > 20 µM (inactive); that for `CN(C)c1ccc(-c2cncnc2-n2ccnc2)cc1` was > 20 µM (inactive).
For the molecule `O=c1c(-c2cc(F)cc(F)c2)nc2cnc(N3CCNCC3)nc2n1C1CC1`, the Potency is > 20 µM (inactive).
Take `O=c1cnc2cnc(N3CCOCC3)nc2n1CCc1ccccc1`: the Potency was > 20 µM (inactive).
With `CCNc1ncc2nc(-c3ccc(F)cc3)c(=O)n(CCC#N)c2n1`, the Potency is > 4 µM (inactive).
Take `O=C(c1csnn1)N1CCC2(CCCN(c3ncccn3)C2)CC1`: the Potency was > 20 µM (inactive).
Consider `COc1ccccc1CNc1ncncc1-c1ccccc1Cl`, for which the Potency was > 20 µM (inactive).
Consider `O=C(c1cc(C(F)(F)F)cc(C(F)(F)F)c1)N1CCC2(CCN(Cc3ccncc3)CC2)CC1`, for which the Potency is > 20 µM (inactive).
`c1ccc(C(c2ccccc2)N2CCC3(CCNCC3)CC2)cc1`: the Potency is > 20 µM (inactive).
The value for `COc1ccc(Oc2ncc3nc(-c4cc(F)cc(F)c4)c(=O)n(C)c3n2)cc1` was > 20 µM (inactive); that for `O=c1c(CCc2ccccc2)nc2cncnc2n1Cc1ccccc1` was > 20 µM (inactive).
The value for `COc1ccc(Oc2ncc3nc(C)c(=O)n(C)c3n2)cc1` was > 20 µM (inactive); that for `CS(=O)(=O)N1CCC2(CC1)CN(Cc1ccccc1)C2` was > 20 µM (inactive).
The value for `Cc1cccc(CNc2cc(-c3ccccc3CN(C)C)ncn2)c1` was > 20 µM (inactive); that for `CS(=O)(=O)Nc1cccc(-c2ccc3ncnc(Nc4ccccc4)c3c2)c1` was > 20 µM (inactive); that for `O=c1c(CCc2ccccc2)nc2cnc(N3CCNCC3)nc2n1-c1ccccc1` was > 20 µM (inactive).
Consider `CS(=O)(=O)Nc1cccc(-c2cc(NCc3cccs3)ncn2)c1`, for which the Potency was > 20 µM (inactive).
The value for `CCNc1ncc2nc(-c3cc(F)cc(F)c3)c(=O)n(C3CC3)c2n1` was > 20 µM (inactive); that for `CN(C)Cc1ccccc1-c1cncnc1NCc1ccccc1` was > 20 µM (inactive); that for `COc1ccc(Oc2ncc3nc(-c4cn(C)c5ccccc45)c(=O)n(C)c3n2)cc1` was > 20 µM (inactive).
In the case of `CN1CCN(c2ncc3ncc(=O)n(-c4ccccc4)c3n2)CC1`, the Potency was > 20 µM (inactive).
As for `N#CCCn1c(=O)c(-c2ccccc2)nc2cnc(Nc3ccccc3)nc21`, the figure is > 20 µM (inactive).
Take `O=c1c(-c2cc(F)cc(F)c2)nc2cncnc2n1C1CC1`: the Potency is > 20 µM (inactive).
